Data published in the supplement of paper PMC10981050.
Where “and” joins values, the source holds several entries; their conditions need not be identical. Equal values may be shown once. Where a name gives a salt, the structure may show the parent alone.

Tests used:
Test in all cases: cell viability relative to vehicle control; higher = less cytotoxic
Conditions in all cases: 10 µM
K562 = system: K562
Procedure, shortened: (§1)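 CRISPR-edited mutant clones and isogenic wild-type clones from four leukaemia lines were screened against Selleck bioactive, kinase and epigenetic probe libraries, with identity-inconsistent compounds excluded. Each compound was acoustically dispensed at a single 10 µM dose into 384-well plates holding 2000 cells in 50 µL medium per well. After 48 h the supernatant was removed and CellTiter-Glo luminescence was read. Viability was expressed as percent of the on-plate vehicle control and analysed in Genedata Screener.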

MARIMO = system: MARIMO
Procedure, shortened: as §1

MOLM14 = system: MOLM14
Procedure, shortened: as §1

OCI-AML2 = system: OCI-AML2
Procedure, shortened: as §1

Row | Compound | cell viability (K562; SRSF2 genotype: SRSF2 P95H/wt) | cell viability (K562; SRSF2 genotype: SRSF2 wt/wt) | cell viability (MARIMO; SRSF2 genotype: SRSF2 P95H/wt) | cell viability (MARIMO; SRSF2 genotype: SRSF2 wt/wt) | cell viability (MOLM14; SRSF2 genotype: SRSF2 P95H/wt) | cell viability (MOLM14; SRSF2 genotype: SRSF2 wt/wt) | cell viability (OCI-AML2; SRSF2 genotype: P95H/wt) | cell viability (OCI-AML2; SRSF2 genotype: wt/wt)
1 | CC(C)N(CCC(=O)c1ccc2ccccc2c1)Cc1ccccc1 | 12.2% and 12.8% | 13.9% | 0.57% | 0.67% | 0.58% | 0.45% | 0.38% | 0.4%
2 | CNC(=O)c1cc(Oc2ccc3nc(N[C@@H]4CCCC[C@H]4O)sc3c2)ccn1 | 87.4% and 93.2% | 89.4% | 100% | 99.1% | 89.2% | 99.5% | 90% | 83.2%
3 | Oc1ccc(/C=C/c2cc(O)cc(O)c2)cc1 [Resveratrol] | 83.1% and 92.7% | 91.6% | 70.1% | 79.6% | 73.4% | 80% | 67.2% | 72.8%
4 | C[C@@H]1O[C@@H](O[C@H]2[C@H](O[C@H]3CC[C@@]4(C)[C@@H](CC[C@]5(C)[C@@H]4CC=C4[C@@H]6CC(C)(C)CC[C@]6(C(=O)O)CC[C@]45C)[C@]3(C)CO)OC[C@H](O[C@@H]3O[C@H](CO)[C@@H](O)[C@H](O)[C@H]3O)[C@@H]2O)[C@H](O)[C@H](O)[C@H]1O [Pulsatilla saponin D] | 0.56% and 0.59% | 0.55% | 0.46% | 0.67% | 0.5% | 0.59% | 0.5% | 0.54%
5 | CC(C)CC(NC(=O)C(Cc1ccccc1)CC(O)C(Cc1ccccc1)NC(=O)OC(C)(C)C)C(=O)NC(Cc1ccccc1)C(N)=O (configuration not stated) | 106% and 109% | 111% | 106% | 99.5% | 108% | 106% | 112% | 120%
6 | COc1cc(/C=C/C(=O)O[C@H]2CC[C@]34C[C@]35CC[C@]3(C)[C@@H]([C@H](C)CCC=C(C)C)CC[C@@]3(C)[C@@H]5CC[C@H]4C2(C)C)ccc1O [Gamma-Oryzanol] | 96.7% and 93.9% | 97.5% | 98.5% | 107% | 103% | 101% | 97.7% | 107%
7 | NCc1ccc(S(N)(=O)=O)cc1 [Mafenide Acetate] | 102% and 98.3% | 94.8% | 95.8% | 106% | 91.9% | 101% | 102% | 110%
8 | CCC1CC(=Cc2cccnc2)C(=O)C(=Cc2cccnc2)C1 (configuration not stated) | 21.1% and 19.7% | 17.9% | 0.77% | 0.8% | 0.49% | 0.29% | 0.25% | 0.31%
9 | C[C@@H](O)[C@H]1C(=O)N2C(C(=O)O)=C(S[C@@H]3CN[C@H](CNS(N)(=O)=O)C3)[C@H](C)[C@H]12 [Doripenem] | 98.4% and 92.9% | 97.5% | 93.2% | 102% | 99.7% | 98.3% | 89.2% | 99%
10 | O=c1ccc2ccc(O)c(O)c2o1 [Daphnetin] | 79.5% and 82.3% | 83.5% | 75.2% | 89% | 84.4% | 93.2% | 81.4% | 86.2%
11 | O=c1[nH]c(=O)c2[nH]cnc2[nH]1 [2,6-Dihydroxypurine] | 107% and 100% | 104% | 106% | 110% | 101% | 107% | 101% | 109%
12 | CCCCC(C)(O)C/C=C/[C@H]1[C@H](O)CC(=O)[C@@H]1CCCCCCC(=O)OC (mixture of isomers) [Misoprostol] | 89.4% and 78.1% | 84.4% | 82.6% | 79% | 83.5% | 80.2% | 89.2% | 84%
13 | CCOC(=O)[C@H](CCc1ccccc1)N[C@H]1CS[C@H](c2cccs2)CN(CC(=O)O)C1=O [Temocapril HCl] | 102% and 101% | 98.8% | 101% | 113% | 99.7% | 102% | 102% | 111%
14 | CCn1c(=O)c(-c2cc[nH]n2)cc2c(C)nc(N)nc21 | 54.4% and 68.5% | 65.7% | 43.5% | 35.6% | 29.2% | 26.4% | 13.8% | 20.5%
15 | CCOC(=O)/C=C/c1ccc(O)c(O)c1 [Ethyl caffeate] | 88.5% and 88.6% | 95% | 44.4% | 80.5% | 78.1% | 78.1% | 76.8% | 77.7%
16 | CC(C)C(=O)Nc1ccc([N+](=O)[O-])c(C(F)(F)F)c1 [Flutamide (Eulexin)] | 92.3% and 90.8% | 101% | 90.3% | 92.3% | 96.8% | 95.4% | 90.5% | 90.1%
17 | O=c1[nH]c(=O)n([C@H]2C[C@H](O)[C@@H](CO)O2)cc1F [Floxuridine] | 54.2% and 46.3% | 30.1% | 86.5% | 96.5% | 48% | 14.9% | 30.9% | 48.8%
18 | COc1cc(CO)cc(OC)c1O [4-Hydroxy-3,5-dimethoxybenzyl alcohol] | 106% and 98.2% | 100% | 102% | 107% | 99.7% | 102% | 108% | 105%
19 | Cc1n[nH]c2ncc(C(=O)N3CCC[C@H]3c3ccc(Cl)cc3)cc12 | 101% and 98.5% | 99.8% | 101% | 128% | 88.8% | 105% | 91.4% | 92.8%
20 | COc1ccc(-c2cc(=O)c3c(O)cc(O[C@@H]4O[C@H](CO[C@@H]5O[C@@H](C)[C@H](O)[C@@H](O)[C@H]5O)[C@@H](O)[C@H](O)[C@H]4O)cc3o2)cc1 [Linarin] | 107% and 103% | 102% | 95.8% | 101% | 111% | 102% | 103% | 98.7%

Row | Compound | cell viability (K562; SRSF2 genotype: SRSF2 P95H/wt) | cell viability (K562; SRSF2 genotype: SRSF2 wt/wt) | cell viability (MARIMO; SRSF2 genotype: SRSF2 P95H/wt) | cell viability (MARIMO; SRSF2 genotype: SRSF2 wt/wt) | cell viability (MOLM14; SRSF2 genotype: SRSF2 P95H/wt) | cell viability (MOLM14; SRSF2 genotype: SRSF2 wt/wt) | cell viability (OCI-AML2; SRSF2 genotype: P95H/wt) | cell viability (OCI-AML2; SRSF2 genotype: wt/wt)
21 | CC(C)(NS(=O)(=O)c1ccc2c(Cl)cnc(N=C(N)N)c2c1)C(=O)O | 102% and 104% | 104% | 101% | 111% | 101% | 102% | 99.1% | 117%
22 | Cn1c(=O)c(F)c(Nc2ccc(I)cc2F)c2c(=O)n(C[C@@H](O)CO)cnc21 | 66.4% and 83.6% | 77% | 43.7% | 36.3% | 45.7% | 29.8% | 47.5% | 46.9%
23 | CC(C)c1onc(-c2c(Cl)cccc2Cl)c1COc1ccc(/C=C/c2cccc(C(=O)O)c2)c(Cl)c1 | 95.1% and 94.7% | 99.7% | 94.5% | 98.6% | 95.5% | 97.3% | 69.3% | 82%
24 | CC1(C)CC(=O)c2c(C(F)(F)F)nn(-c3ccc(C(N)=O)c(N[C@H]4CC[C@H](O)CC4)c3)c2C1 | 23.7% and 29.5% | 27.1% | 30.9% | 25.9% | 3.24% | 4.55% | 13.9% | 21.4%
25 | CC(C)(C)c1nc(-c2ccc(NC(=O)Nc3cccc(C(F)(F)F)c3)c3ccccc23)c2c(N)nccn12 [kira6] | 10.9% and 7.91% | 12.4% | 28.8% | 28.4% | 1.58% | 3.37% | 8.47% | 16.5%
26 | Cc1cccc(N(C)C(=S)Oc2ccc3ccccc3c2)c1 [Tolnaftate] | 99.7% and 106% | 91.9% | 89.3% | 109% | 96.9% | 101% | 106% | 109%
27 | CCCOC(=O)c1cc(O)c(O)c(O)c1 [Propyl gallate] | 96.2% and 91% | 94.7% | 81.8% | 99.1% | 97.6% | 106% | 98.2% | 97.5%
28 | CC(C)(F)C[C@H](N[C@@H](c1ccc(-c2ccc(S(C)(=O)=O)cc2)cc1)C(F)(F)F)C(=O)NC1(C#N)CC1 [Odanacatib (MK 0822)] | 98.7% and 103% | 93.4% | 94.5% | 102% | 104% | 104% | 101% | 102%
29 | C[C@@H]1CC[C@@]2(OC1)O[C@H]1C[C@H]3[C@@H]4CC=C5C[C@@H](O[C@@H]6O[C@H](CO)[C@@H](O)[C@H](O[C@@H]7O[C@H](CO)[C@@H](O)[C@H](O)[C@H]7O)[C@H]6O[C@@H]6O[C@@H](C)[C@H](O)[C@@H](O)[C@H]6O)CC[C@]5(C)[C@H]4CC[C@]3(C)[C@H]1[C@@H]2C [Gracillin] | 31.2% and 29.4% | 1.47% | 70.2% | 11.4% | 12% | 0.55% | 5.61% | 4.21%
30 | OC(CC1c2ccccc2-c2cncn21)C1CCCCC1 (configuration not stated) | 85.4% and 94.1% | 97.5% | 80% | 93.1% | 90.6% | 93.5% | 89.8% | 99.7%
31 | COc1cc(-c2ncn(/C=C\C(=O)OC(C)C)n2)cc(C(F)(F)F)c1 | 5.77% and 12.8% | 10.7% | 19.1% | 20.6% | 2.46% | 0.92% | 4.82% | 9.13%
32 | CC(C)(C)c1cc(NC(=O)Nc2ccc(-c3cn4c(n3)sc3cc(OCCN5CCOCC5)ccc34)cc2)no1 [Quizartinib (AC220)] | 105% and 110% | 103% | 80.1% | 82.9% | 14.9% | 9.61% | 36.9% | 45.7%
33 | CNC(=O)c1ccccc1Sc1ccc2c(/C=C/c3ccccn3)n[nH]c2c1 [Axitinib] | 8.75% and 13.3% | 14% | 57% | 65.2% | 29.5% | 15.3% | 36.9% | 34%
34 | NC(=O)c1ccc(OCCCN2CC3CCCC3C2)cc1 (configuration not stated) | 102% and 107% | 104% | 106% | 98% | 100% | 101% | 114% | 98%
35 | CCN1CCN(Cc2ccc(Nc3ncc(F)c(-c4cc(F)c5nc(C)n(C(C)C)c5c4)n3)nc2)CC1 | 1.86% and 0.59% | 0.69% | 0.46% | 0.64% | 0.3% | 0.31% | 0.29% | 0.39%
36 | C[C@]12CCC3=C4CCC(=O)C=C4CC[C@H]3[C@@H]1CC[C@@]2(O)CC#N [Dienogest] | 104% and 96.7% | 102% | 93% | 107% | 100% | 103% | 104% | 106%
37 | O=C(c1ccccc1)c1ccc2n1CCC2C(=O)O (configuration not stated) [Ketorolac] | 102% and 98.1% | 99.6% | 100% | 102% | 98.2% | 102% | 103% | 108%
38 | CC(C)=CCC[C@](C)(O[C@@H]1O[C@H](CO)[C@@H](O)[C@H](O)[C@H]1O)[C@H]1CC[C@]2(C)[C@@H]1[C@H](O)C[C@@H]1[C@@]3(C)CC[C@H](O)C(C)(C)[C@@H]3[C@@H](O[C@@H]3O[C@H](CO)[C@@H](O)[C@H](O)[C@H]3O)C[C@]12C [Ginsenoside Rg1] | 95.2% and 91.8% | 101% | 96.7% | 94.4% | 97.5% | 98.4% | 99.5% | 104%
39 | CN1CCC(CNc2ccc3ncc(-c4cccc(OC(F)(F)F)c4)n3n2)CC1 [SGI-1776 free base] | 1.35% and 1.49% | 2.08% | 0.84% | 2.75% | 0.45% | 0.48% | 0.42% | 0.66%
